In PubChem BioAssay (EPA / NIEHS) one finds outcome data, which are given here for 31 molecules.

Results filed as inconclusive are left out. The source made the active and inactive calls. The calls were made as follows: active = hit-call score of the fitted dose curve at least 0.9, where 1 is the maximum; inconclusive = response in the unintended direction; inactive = score below 0.9.

The nature of one test: Tanguay_ZF_120hpf_JAW_legacy: (Legacy) Oregon State University Tanguay Lab 120 Hour Post-fertilization zebrafish Assay for Jaw Malformation (AID 2283638). Put shortly:
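Dechorionated Tropical 5D wild-type zebrafish embryos, one per well, exposed statically from 6 hpf to 120 hpf at 28C in 0.64% DMSO. Jaw malformation was scored by brightfield microscopy as present or absent. It was not scored in dead embryos.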
As to `CC(C)(C)c1cc(O)ccc1O`, the molecule was classed as inactive.

For `ClC1(Cl)C2(Cl)C3(Cl)C4(Cl)C(Cl)(Cl)C5(Cl)C3(Cl)C1(Cl)C5(Cl)C24Cl` (stereo not drawn), the molecule was classed as inactive.

For the molecule `CC(C)(OO)c1ccccc1`, the molecule was classed as inactive.

As to `NC(=O)O`, the outcome was inactive.

Take `O=[N+]([O-])c1ccc(O)c([N+](=O)[O-])c1`: the outcome was inactive.

With `CCN1CCC2(CC1)COc1cc3c(cc12)N(C(=O)c1ccc(-c2ccc(-c4nnc(C)o4)cc2C)cc1)CC3`, the result was inactive.

For `ClCC(Cl)CCl`, the outcome was inactive.

Take `O=C(O)C(F)(F)C(F)(F)C(F)(F)C(F)(F)C(F)(F)C(F)(F)F`: the molecule was classed as inactive.

For `Cc1ccccc1N`, the outcome was inactive.

The next test can be described thus: Tanguay_ZF_120hpf_OTIC_legacy: (Legacy) Oregon State University Tanguay Lab 120 Hour Post-fertilization zebrafish Assay for Otic Vesicle Malformation (AID 2283639). The gist of the method: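 Binary scoring of otic vesicle defects at 120 hpf in zebrafish (Tropical 5D) held under static exposure at 28C, sealed and shaded, with final DMSO 0.64%. Embryos dying by 24 or 120 hpf excluded; fitted positively against DMSO.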
On to `CCOP(=S)(OCC)Oc1nc(Cl)c(Cl)cc1Cl`, for which the result was inactive.

With `CCC(C)(C)c1ccc(O)c(C(C)(C)CC)c1`, the result was inactive.

Turning to `Cn1sc(Cl)cc1=O`, the molecule was called inactive.

For `O=c1[nH]c(=O)[nH]c(=O)[nH]1`, the call was inactive.

As to `Oc1cccc2cccnc12`, the call was inactive.

As to `O=C(O)C(Cl)(Cl)Cl`, the molecule was classed as inactive.

As to `CC12CC1(C)C(=O)N(c1cc(Cl)cc(Cl)c1)C2=O` (stereo not drawn), the result was inactive.

As for `O=C(O)C(F)(F)C(F)(F)C(F)(F)C(F)(F)C(F)(F)C(F)(F)C(F)(F)C(F)(F)C(F)(F)C(F)(F)F`, the call was inactive.

With `CCCCCCCCc1ccc(O)cc1`, the molecule was classed as inactive.

On to `O=C(Nc1ccc2[nH]ccc2c1)c1cc2cc(F)ccc2n1Cc1cccc(F)c1`, for which the call was inactive.

Turning to `COc1cc(-c2ccc(N)c(OC)c2)ccc1N`, the call was inactive.

As to `C=C(C)C(=O)[O][Sn]([CH2]CCC)([CH2]CCC)[CH2]CCC`, the call was inactive.

As to `C[C@@H]1C[C@@H]([C@H](O)CC2CC(=O)NC(=O)C2)C(=O)[C@@H](C)C1`, the call was inactive.

In the case of `CC(C)(c1ccccc1)c1ccc(O)c(C(C)(C)c2ccccc2)c1`, the call was inactive.

Take `CCOP(=S)(OCC)SCSP(=S)(OCC)OCC`: the molecule was called inactive.

Consider `CC(=O)[O][Hg][c]1ccccc1`, for which the outcome was inactive.

Take `CN(C)N=O`: the molecule was called inactive.

Take `CC(C)(C)CC(C)(C)c1ccc(O)cc1`: the call was inactive.

As to `C=CC(=O)OCCCCCC(C)C`, the call was inactive.

`CCC(=O)C(CC(C)N(C)C)(c1ccccc1)c1ccccc1` (stereo not drawn): the molecule was called inactive.

Regarding `O=C1C2(Cl)C3(Cl)C4(Cl)C(Cl)(Cl)C5(Cl)C3(Cl)C1(Cl)C5(Cl)C24Cl` (stereo not drawn), the molecule was classed as inactive.

As to `C[C@]12CCC(=O)C[C@@H]1CC[C@@H]1[C@@H]2CC[C@]2(C)[C@@H](O)CC[C@@H]12`, the result was inactive.

In the case of `CC(C)(C)c1cc(O)ccc1O`, the call was inactive.

As to `ClC1(Cl)C2(Cl)C3(Cl)C4(Cl)C(Cl)(Cl)C5(Cl)C3(Cl)C1(Cl)C5(Cl)C24Cl` (stereo not drawn), the result was inactive.

With `CC(C)(OO)c1ccccc1`, the result was inactive.

Regarding `O=[N+]([O-])c1ccc(O)c([N+](=O)[O-])c1`, the call was inactive.

Turning to `CCN1CCC2(CC1)COc1cc3c(cc12)N(C(=O)c1ccc(-c2ccc(-c4nnc(C)o4)cc2C)cc1)CC3`, the molecule was classed as inactive.

`ClCC(Cl)CCl`: the outcome was inactive.

On to `O=C(O)C(F)(F)C(F)(F)C(F)(F)C(F)(F)C(F)(F)C(F)(F)F`, for which the molecule was classed as inactive.
